This is an account of results in PubChem BioAssay (NCI).

Compounds without any hit were thinned out: in the full panel of roughly 83,000, 20% have a hit.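 Plates (96-well) were seeded with cells, treated with compound at one concentration, and incubated for 48 hours before percent growth was determined.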 A number with no mark means an inactive call. Active and inactive are the calls of the source.

The experiment deals with HCT-116 colon. In words: NCI-60 one-dose screen, 48 h (100 = growth as untreated, 0 = no growth, -100 = all killed). To be noted: 10 µM unless noted. Here is the method:
Growth inhibition of the HCT-116 human tumor cell line is measured as a screen for anti-cancer activity. Cells are grown in 96 well plates and exposed to the test compound for 48 hours. Compounds are tested at a single concentration, which is 10^-5 M for most compounds. The reported endpoint is percent growth (GI% or GIPRCNT), where numbers from 0 - 100% represent growth inhibition, and numbers from -100% - 0 represent cell death. For example, a value of 40 represents 60% growth inhibition. A value of 0 means no net growth occurred over the course of the experiment. A value of -40 indicates 40% of cells at the beginning of the experiment died by the end of the experiment. A value of -100 means all cells are dead at the end of the experiment.
NCI-60 Human Tumor Cell Lines Screen was performed using the standard one-dose NCI protocol, which is described in more detail at https://dtp.cancer.gov/discovery_development/nci-60/default.htm.
Compounds with GIPRCNT values below 10 were considered active. Activity score was based on GIPRCNT using the following formula: […]
Score is 0 for GIPRCNT values of 100 or above, 50 for GIPRCNT values of 0, and 100 for GIPRCNT values of -100.
Consider `CNC(=O)c1cc(-c2ccc(NC(=O)Nc3ccc(N4CCN(C)CC4)c(C(F)(F)F)c3)cc2)nc2cccnc12`, for which the growth is -98.4% (active). Next, `Nc1c(C(=O)Nc2ccc(Cl)cc2)sc2nc(-c3cnccn3)cc(-c3cccs3)c12`: 41.6%; `O=C(N/N=C/c1ccc(Cl)s1)c1[nH]c2ccc(Br)cc2c1-c1ccccc1`: -27.5% (active).

Take `COc1cc(/C=C/C(=O)c2ccc(F)cc2)ccc1Oc1nc(NCCO)nc(N2CCOCC2)n1`: the growth is 11.3%. Next, `Cc1ccc(CNS(=O)(=O)/N=C2\NC(=O)NC2=C(Cl)Cl)cc1`: 9.17% (active); `COc1ccc(C(=O)c2cc(C(=O)/C=C/c3c(Cl)cccc3Cl)c3cc(C)ccn23)cc1`: 99.8%.

In the case of `O=C1c2c(c3c4cccnc4[nH]c3c3ccc4ccccc4c23)C(=O)N1CCO`, the growth is 60.2%. Next, `COc1ccc(NC2=C(Cl)C(=O)C(C)=C(C)C2=O)cc1OC`: 96.4%. With `O=C1/C(=C/C2=Cc3ccccc3OC2)SC(=S)N1c1ccc(F)cc1`, the growth was 99.1%. Next, `CC(O)C(NC(=O)C1CCCN1C(=O)CNC(=O)C1CC(=O)NCC(=O)NC(Cc2c[nH]c3ccccc23)C(=O)NC(Cc2ccc(O)cc2)C(=O)NCC(=O)NC(CO)C(=O)NC(CCC(N)=O)C(=O)NC(Cc2c[nH]c3ccccc23)C(=O)N1)C(=O)NCC(=O)NC(CCC(N)=O)C(=O)NC(CCCNC(=N)N)C(=O)NC(CC(=O)O)C(=O)O` (stereo not given): 97.4%; `Clc1ccc2oc3c(NCCCN4CCOCC4)c4ccccc4nc3c2c1`: 14.8%. Next, `Nc1c(C(=O)Nc2ccc(C(F)(F)F)cc2)sc2nc(-c3cnccn3)cc(-c3cccs3)c12`: -62.1% (active). As for `Clc1ccc2c(NCCCN3CCOCC3)c3oc4ccc(Cl)cc4c3nc2c1`, the growth was 23.4%.

As to `COc1cccc(COc2ccc(/C=C3/C(=O)Nc4cc(Cl)ccc43)cc2)c1`, the growth was 93.7%. As for `CCCC(=O)NC(c1cccnc1)c1cc(C)c2cccnc2c1O` (stereo not given), the growth was 8.73% (active). As for `O=C1Nc2ccccc2Oc2ccc(S(=O)(=O)CC3CO3)cc21` (stereo not given), the growth was 46.3%. As for `O=C(CSc1nccc(=O)[nH]1)Nc1ccc(-c2nc3ccccc3[nH]2)cc1`, the growth is 106%. As to `COc1ccc(C(=O)/C=C/c2ccc(OCc3ccc(C)cc3)c(OC)c2)cc1OC`, the growth was 25.3%. Consider `Fc1ccc(-c2cc3nc(C(Cl)Cl)nc(-c4ccc(Cl)cc4)n3n2)cc1`, for which the growth was 11.7%. Turning to `Nc1nc(N)c2c(n1)NC(c1ccc(F)cc1)CC(c1ccc(Nc3nc(NCCO)nc(Nc4ccc(Cl)cc4)n3)cc1)=N2` (stereo not given), the growth was -67.4% (active).

Regarding `N/C(=N\c1nc2c(Br)cccc2s1)C(Br)Br`, the growth is -56.1% (active). `COc1ccc(C(=O)/C=C/c2ccc(Oc3nc(NCCO)nc(N4CCOCC4)n3)c(OC)c2)cc1`: the growth was 10.6%. Turning to `CCCC(=O)NC(c1cccc(N(C)C)c1)c1cc(C)c2cccnc2c1O` (stereo not given), the growth was 22.7%. Next, `Fc1ccc(-c2nc(C(Cl)Cl)nc3cc(-c4ccccc4)nn23)cc1`: 5.36% (active); `Cc1ccc(C(=O)Nc2cccc(C(F)(F)F)c2)cc1Nc1nc(-c2cnccn2)nc2c1cnn2C`: 35.6%; `COc1ccc(/C=N/Nc2ccnc3cc(Cl)ccc23)cc1Cl`: -89.4% (active). For the compound `O=C(CCCN1C(=O)/C(=C/c2ccccc2F)SC1=S)N1CCOCC1`, the growth is 88.7%.

Consider `COc1cccc(OC)c1-c1nnn(C)c1C(=S)N1CCN(c2ccc([N+](=O)[O-])cc2Cl)CC1`, for which the growth was 88.2%.

For the compound `C/C(=C(/c1ccc(Cl)cc1)c1ccc(OCCN)cc1)c1ccc(C)cc1`, the growth is 101%.

In the case of `Nc1cc(-c2c[nH]c3ccc(F)cc23)nc2cc(-c3c[nH]c4ccc(F)cc34)nn12`, the growth was 31.9%. Next, `O=C(N/N=C/c1ccco1)c1[nH]c2ccc(Br)cc2c1-c1ccccc1`: -12.9% (active); `CCC/C=C/C=C/C(=O)N[C@@H](Cc1cc(F)cc(F)c1)C(=O)N[C@@H]1C(=O)N2CCC[C@H]2C(=O)N2CCCC[C@H]2C(=O)N[C@@H](C)C(=O)N2C[C@H](C)C[C@H]2C(=O)O[C@H]1C`: 13.4%; `CC(C)(O)c1cncc(-c2ccc3ncnc(N4CCc5cc(F)c(Cl)cc54)c3c2)c1`: 30.1%. Next, `N#Cc1c(-c2ccc(Cl)cc2)nc(SCc2ccc([N+](=O)[O-])cc2)nc1N1CCNCC1`: -91.5% (active).

On to `CCOc1ccc2nc(NC(=O)c3ccc(C(F)(F)F)cc3)sc2c1`, for which the growth was 102%. Next, `CC(=O)c1ccc(Nc2nc(SC(C)C)nc(-c3ccccc3)c2C#N)cc1`: 97.5%; `O=C(c1ccc(O)cc1)C1[C@H](c2ccc(Cl)cc2)[C@@H](c2ccccc2)NC12C(=O)Nc1ccc(Cl)cc12` (stereo not given in full): 14.5%. Take `CCCCN1C(=O)/C(=c2\sc3n(c2=O)C2C(NN=3)N(CC)C(=O)N2CC)c2cc(Cl)ccc21` (stereo not given): the growth was 56.7%. Next, `N=C1CC(=O)NN1C(=O)CSc1nc2sc3c(c2c(=O)n1-c1ccc(Cl)cc1)CCCC3`: 99%; `CS(=O)(=O)c1ccc(-c2nc3ccccn3c2/C=N/Nc2nc(-c3ccc(Cl)cc3)cs2)cc1`: 101%.
